# Assay results from PubChem BioAssay (NCATS).
# Values joined by “and” are separate entries in the source; they are usually repeats but may differ in a detail not shown here. Equal values may be shown once. Inconclusive results are not listed. Active and inactive are the calls of the source. Unless noted, calls come from the whole dose curve; as a rule, active = well fitted curve in either direction with a large enough effect (not every such curve was filed as active); inconclusive = small, poorly fitted or top-dose-only effect, or another doubt; inactive = flat fitted curve, though single readings scatter.
# What was measured:
# [1] = target: Mitogen-activated protein kinase 10 (Mus musculus) (UniProt Q61831); assay: JNK3 AlphaScreen Assay (AID 530);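 note: kinase came from lysate of stimulated human HepG2 cells; signal reports phosphorylation of biotinylated GST-cJun 1-79 at Ser73 with 10 µM ATP; % is set by controls: 0 for no effect and ±100 for the full control effect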
# How it was run: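 HepG2 lysate (IL-1b/TNFa pre-activated) + biotin-GST-cJun 1-79 + anti-pSer73 cJun; cpd titration, 15 min RT; ATP 10 uM start; Tris pH 7.6, MgCl2, DTT, vanadate; beads in EDTA buffer; AlphaScreen.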
# [2] = target: Cytochrome P450 3A4 (Homo sapiens) (UniProt P08684); assay: qHTS Assay for Inhibitors and Substrates of Cytochrome P450 3A4 (AID 884; active = well fitted curve in the direction sought with a large enough effect; an effect the other way counts as inactive or inconclusive; note: nearly all actives have a fitted effect of over 50% in size; note: potency is the fitted concentration of half-maximal effect)
# How it was run: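 Luminescent readout of luciferin produced by CYP3A4 (20 nM) dealkylation of Luciferin-PPXE, 25 uM (its KM). NADPH-driven reaction ran 60 min at RT after 10 min compound preincubation; data scaled to 57 uM ketoconazole as 100% inhibition.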
# [3] = qHTS Assay for Lipid Storage Modulators (AID 1519; calls by dose curve); conditions: Drosophila S3 cells, BODIPY lipid droplet/cell ratio, laser cytometry, cells loaded with oleic acid
# How it was run: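 Cells seeded at 5,000 per well were treated with compounds over a concentration series and loaded with oleic acid (400 uM, as added). Lipid droplet fluorescence (488 nm excitation, 500-530 nm channel) was read by laser-scanning cytometry and normalized to 20 uM Triacsin C.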
# [4] = target: Ubiquitin carboxyl-terminal hydrolase 1 (Homo sapiens) (UniProt O94782); assay: Inhibitors of USP1/UAF1: Pilot qHTS (AID 504865; active = well fitted curve in the direction sought with a large enough effect; an effect the other way counts as inactive or inconclusive; note: nearly all actives have a fitted effect of over 35% in size; note: potency is the fitted concentration of half-maximal effect)
# How it was run: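 Deubiquitinase activity followed as kinetic rhodamine fluorescence release from 150 nM Ub-Rho. 1 nM USP1/UAF1 with compound, after 15 min room-temperature preincubation, in HEPES pH 7.8 buffer containing TCEP, EDTA, BSA and Tween-20.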
# [5] = AP1 Signaling Pathway (AID 357); conditions: ME-180 AP-1-bla reporter, EGF-induced, beta-lactamase ratio, 5 h; at 7.69 µM (top of the series) unless noted; note: % is set by controls: 0 for no effect and ±100 for the full control effect
# How it was run: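 ME-180 cells with beta-lactamase reporter under AP-1 response element, stimulated with EC50 EGF; compounds tested in titration series, 5 h at 37 °C. CCF4 substrate added 2.5 h at room temperature; 460/530 nm emission ratio gave %activity and AC50.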
# [6] = target: Cytochrome P450 1A2 (Homo sapiens) (UniProt P05177); assay: p450-cyp1a2 (AID 410; calls by dose curve; note: potency is the fitted concentration of half-maximal effect;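 for activity change, negative = inhibition: -100% = full effect of reference inhibitor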)
# How it was run: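 Read-out is luminescence from luciferin produced by CYP1A2 demethylation of Luciferin-ME (100uM, at Km). Detection reagent stopped the 60 min NADPH-dependent reaction; signals were normalized to 57 uM furafylline.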
# [7] = NFAT Signaling Pathway (AID 444); conditions: Jurkat NFAT-bla M1, carbachol, beta-lactamase ratio, 5 h; at 7.69 µM (top of the series) unless noted;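 note: carbachol stimulus at about its EC50 of 1 µM final; % is set by controls: 0 for no effect and ±100 for the full control effect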
# How it was run: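 Jurkat cells with NFAT-driven β-lactamase reporter and co-expressed M1 receptor, stimulated with carbachol (final 1 uM, ~EC50), compound titration, 5 h at 37 °C. CCF4 loaded 1 h at RT; 460/530 nm ratio gave %activity and AC50.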
# [8] = Stat Signaling Pathway (AID 446); conditions: ME-180 SIE beta-lactamase reporter, IL-6 stimulated, 5 h; at 7.69 µM (top of the series) unless noted;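 note: ME-180 cervical cancer cells given 40 pM IL-6 alongside compound; SIE-controlled beta-lactamase reporter measured as 460/530 nm FRET emission ratio; % is set by controls: 0 for no effect and ±100 for the full control effect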
# How it was run: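 Compound effects on IL-6-induced STAT reporter activity were measured in ME-180 cells. After overnight culture, cells were co-treated with 40 pM IL-6 for 5 hrs before beta-lactamase substrate loading at room temperature.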
# [9] = target: Glucocorticoid receptor (Homo sapiens) (UniProt P04150); assay: GR-GFP Redistribution (AID 450;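 active = compounds whose dose series gives a full or clear partial fitted curve of increased nuclear translocation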; note: potency is the fitted concentration of half-maximal effect); conditions: U2OS GR-GFP nuclear translocation, laser cytometry, 2 h
# [10] = target: Glucocorticoid receptor (Homo sapiens) (UniProt P04150); assay: GR-EFC Redistribution (AID 451; calls by dose curve; note: potency is the fitted concentration of half-maximal effect); conditions: CHO-K1 GR-EFC translocation, beta-gal luminescence, 2 h
# How it was run: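 CHO-K1 cells expressing nuclear EA and GR-ED fragments of b-gal; compounds titrated up to 46 uM final, 2 h at 37 C. GR nuclear translocation read as complemented b-gal luminescence after 1 h RT detection.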
# [11] = target: 3',5'-cyclic-AMP phosphodiesterase 4B (Homo sapiens) (UniProt Q07343); assay: qHTS Assay for Inhibitors of PDE-IV (AID 607; active = well fitted activation curve with a large enough effect in the main read-out, with a control signal flat, not every such curve was filed as active; note: % of control where 0% means no effect)
# How it was run: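 ACTOne HEK293 cells carry a modified cAMP-gated CNG channel and express endogenous PDE4; plated 1000 cells/well, compounds up to 22.9 uM final. Membrane-potential dye fluorescence (ex 535/em 590) was read; parental cells received 10 uM forskolin + 100 uM RO 20-1724.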
# [12] = qHTS Assay for Identification of Small Molecule Agonists for Hypoxia Response Element Signaling Pathway (AID 914; active = well fitted activation curve with a large enough effect in the signal ratio, with a control signal flat, not every such curve was filed as active; the % refers to the signal ratio; note: % of control where 0% means no effect); conditions: ME-180 (cervical carcinoma) HRE-bla reporter, beta-lactamase ratio, CoCl2, 17 h; activation: stronger effect = higher value
# How it was run: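 Cells were plated overnight, pin-dosed with compound in a titration series, co-stimulated with EC50 CoCl2 and incubated 17 hours at 37 degrees Celsius. CCF4 substrate was then loaded, and AC50 values came from the 460nm/530nm ratio.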
# [13] = target: Lysosomal acid glucosylceramidase (Homo sapiens) (UniProt P04062); assay: Glucocerebrosidase-p2 (AID 348; in the data active = potency below about 10 µM; note: potency is the fitted concentration of half-maximal effect); conditions: purified GBA, blue fluorogenic substrate, 40 min
# How it was run: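 Normal human glucocerebrosidase (0.2 nM) with blue fluorogenic substrate (80 uM final) in citrate/phosphate pH 5.9 with 10mM sodium taurocholate, 0.01% tween-20; 40 min RT, NaOH/glycine stop; fluorescence Ex 365/Em 440; AC50 from a titration from 0.6 nM upwards.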
# [14] = target: Cytochrome P450 3A4 (Homo sapiens) (UniProt P08684); assay: qHTS Assay for Activators of Cytochrome P450 3A4 (AID 885; active = well fitted curve in the direction sought with a large enough effect; an effect the other way counts as inactive or inconclusive; note: nearly all actives have a fitted effect of over 65% in size)
# How it was run: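 CYP3A4 activity: Luciferin-PPXE O-dealkylation, 25uM substrate, 200mM KPO4, RT throughout. Read-out is luciferase luminescence; higher values reflect activation.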
# [15] = target: Dual specificity protein kinase CLK4 (Homo sapiens) (UniProt Q9HAZ1); assay: qHTS Assay for Inhibitors of CDC-like Kinase 4 (ADP-FP Assay) (AID 1795; active = well fitted curve in the direction sought with a large enough effect; an effect the other way counts as inactive or inconclusive;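 note: recombinant human CLK4 phosphorylating RS repeat peptide at 1 µM ATP; % is set by controls: 0 for no effect and ±100 for the full control effect; nearly all actives have a fitted effect of over 60% in size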)
# How it was run: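 Kinase activity was measured as ADP production using Transcreener orange tracer (4 nM) and ADP antibody (1 ug/mL) fluorescence polarization, with ADP calculated from a calibration curve. The 1 h reaction contained 6.25 nM Clk4, 1 uM ATP and 100 uM RS peptide at pH 7.5 with Mg2+.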
# [16] = Confirmation and Secondary Assay for Modulators of Hemoglobin Beta Chain Splicing at IVS2 654 locus (AID 910; active = well fitted curve in the direction sought with a large enough effect; an effect the other way counts as inactive or inconclusive;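 note: HeLa cells stably carrying EGFP split by mutant beta-globin IVS2-654 intron; % of control where 0% means no effect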)
# How it was run: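 HeLa cells stably expressing EGFP interrupted by β-globin IVS2-654 intron, seeded overnight in Opti-MEM/2% FCS, then treated 2 days at 37 °C. Restored splicing read as total peak GFP intensity per well by laser scanning cytometry (488 nm excitation, 500–520 nm emission); 500 nM antisense PNA as control.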
# [17] = Confirmation and Secondary Assay for Modulators of Hemoglobin Beta Chain Splicing at IVS2 705 locus (AID 930; active = well fitted curve in the direction sought with a large enough effect; an effect the other way counts as inactive or inconclusive;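 note: HeLa cells stably expressing the EGFP-705 splicing reporter; GFP fluorescence per well restored by corrected splicing of the IVS2-705 intron in EGFP; % of control where 0% means no effect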)
# How it was run: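 Splice-correction reporter: EGFP cDNA split by beta-globin intron 2 bearing the 705 mutation, stably in HeLa. Compound incubation 2 days, 37C; fluorescent objects 5-250 µm summed per well.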
# [18] = measured here: cell count channel max response
# [19] = measured here: lipid channel max response
# Sequence of Cytochrome P450 1A2 (Homo sapiens) (P05177 whole entry, looked up): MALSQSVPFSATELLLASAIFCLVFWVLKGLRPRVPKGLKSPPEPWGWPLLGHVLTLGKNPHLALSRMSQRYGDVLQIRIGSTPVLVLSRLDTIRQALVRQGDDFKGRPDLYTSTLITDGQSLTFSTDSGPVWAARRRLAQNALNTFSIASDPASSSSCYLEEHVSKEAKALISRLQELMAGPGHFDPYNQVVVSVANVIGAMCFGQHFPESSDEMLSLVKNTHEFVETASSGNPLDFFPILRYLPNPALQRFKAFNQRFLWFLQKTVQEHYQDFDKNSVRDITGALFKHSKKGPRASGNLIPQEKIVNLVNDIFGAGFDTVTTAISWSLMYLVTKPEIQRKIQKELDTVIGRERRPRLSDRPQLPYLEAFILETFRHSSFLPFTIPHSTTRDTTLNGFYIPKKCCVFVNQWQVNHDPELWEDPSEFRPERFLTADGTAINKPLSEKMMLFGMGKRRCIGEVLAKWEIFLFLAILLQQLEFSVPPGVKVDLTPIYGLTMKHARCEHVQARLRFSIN
# Sequence of Cytochrome P450 3A4 (Homo sapiens) (P08684 whole entry, looked up): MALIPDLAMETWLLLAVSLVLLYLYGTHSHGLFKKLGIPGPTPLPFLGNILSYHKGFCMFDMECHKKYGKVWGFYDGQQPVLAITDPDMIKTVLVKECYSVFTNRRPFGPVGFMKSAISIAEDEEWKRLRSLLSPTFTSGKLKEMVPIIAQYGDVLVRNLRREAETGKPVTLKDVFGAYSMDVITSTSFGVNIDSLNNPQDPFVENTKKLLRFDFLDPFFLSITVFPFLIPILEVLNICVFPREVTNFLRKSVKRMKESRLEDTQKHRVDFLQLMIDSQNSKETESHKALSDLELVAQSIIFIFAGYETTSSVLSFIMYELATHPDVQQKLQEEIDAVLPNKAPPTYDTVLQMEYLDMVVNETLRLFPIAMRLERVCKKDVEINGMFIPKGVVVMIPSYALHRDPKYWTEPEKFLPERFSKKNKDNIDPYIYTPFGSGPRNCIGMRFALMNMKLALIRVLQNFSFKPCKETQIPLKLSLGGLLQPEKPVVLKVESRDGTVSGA
# Sequence of 3',5'-cyclic-AMP phosphodiesterase 4B (Homo sapiens) (Q07343 whole entry, looked up): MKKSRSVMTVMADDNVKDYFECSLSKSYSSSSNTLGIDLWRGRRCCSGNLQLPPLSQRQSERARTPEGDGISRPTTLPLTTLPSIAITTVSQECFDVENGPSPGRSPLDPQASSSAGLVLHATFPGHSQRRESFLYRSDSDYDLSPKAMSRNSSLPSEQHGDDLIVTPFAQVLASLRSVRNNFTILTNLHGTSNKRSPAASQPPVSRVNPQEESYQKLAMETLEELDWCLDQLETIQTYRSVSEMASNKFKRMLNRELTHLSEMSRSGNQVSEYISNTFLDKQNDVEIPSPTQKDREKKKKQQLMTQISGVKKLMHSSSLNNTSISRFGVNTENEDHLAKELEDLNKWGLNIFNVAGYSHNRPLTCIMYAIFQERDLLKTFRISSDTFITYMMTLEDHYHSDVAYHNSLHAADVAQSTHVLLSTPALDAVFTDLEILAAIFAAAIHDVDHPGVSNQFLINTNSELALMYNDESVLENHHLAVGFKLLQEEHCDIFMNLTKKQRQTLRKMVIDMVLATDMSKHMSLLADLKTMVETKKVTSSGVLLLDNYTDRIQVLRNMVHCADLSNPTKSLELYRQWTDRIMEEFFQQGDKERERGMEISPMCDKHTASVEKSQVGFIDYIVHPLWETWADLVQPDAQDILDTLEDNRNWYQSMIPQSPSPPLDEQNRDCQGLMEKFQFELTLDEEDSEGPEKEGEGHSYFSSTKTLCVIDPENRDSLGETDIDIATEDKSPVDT
# Sequence of Lysosomal acid glucosylceramidase (Homo sapiens) (P04062 whole entry, looked up): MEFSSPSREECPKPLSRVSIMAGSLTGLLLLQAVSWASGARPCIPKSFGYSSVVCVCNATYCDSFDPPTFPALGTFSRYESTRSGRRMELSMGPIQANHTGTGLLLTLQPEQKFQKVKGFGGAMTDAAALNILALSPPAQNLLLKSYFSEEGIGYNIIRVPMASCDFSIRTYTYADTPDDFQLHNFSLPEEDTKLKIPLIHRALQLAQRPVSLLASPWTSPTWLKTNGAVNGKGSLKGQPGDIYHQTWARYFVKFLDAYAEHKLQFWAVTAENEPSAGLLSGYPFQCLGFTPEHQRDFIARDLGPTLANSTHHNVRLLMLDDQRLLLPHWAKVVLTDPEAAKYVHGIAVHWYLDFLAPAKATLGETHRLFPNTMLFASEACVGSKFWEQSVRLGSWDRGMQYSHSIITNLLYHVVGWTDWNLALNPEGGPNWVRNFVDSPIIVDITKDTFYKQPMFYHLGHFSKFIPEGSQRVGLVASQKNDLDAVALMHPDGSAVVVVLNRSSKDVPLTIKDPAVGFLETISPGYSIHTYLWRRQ
# Sequence of Ubiquitin carboxyl-terminal hydrolase 1 (Homo sapiens) (O94782 whole entry, looked up): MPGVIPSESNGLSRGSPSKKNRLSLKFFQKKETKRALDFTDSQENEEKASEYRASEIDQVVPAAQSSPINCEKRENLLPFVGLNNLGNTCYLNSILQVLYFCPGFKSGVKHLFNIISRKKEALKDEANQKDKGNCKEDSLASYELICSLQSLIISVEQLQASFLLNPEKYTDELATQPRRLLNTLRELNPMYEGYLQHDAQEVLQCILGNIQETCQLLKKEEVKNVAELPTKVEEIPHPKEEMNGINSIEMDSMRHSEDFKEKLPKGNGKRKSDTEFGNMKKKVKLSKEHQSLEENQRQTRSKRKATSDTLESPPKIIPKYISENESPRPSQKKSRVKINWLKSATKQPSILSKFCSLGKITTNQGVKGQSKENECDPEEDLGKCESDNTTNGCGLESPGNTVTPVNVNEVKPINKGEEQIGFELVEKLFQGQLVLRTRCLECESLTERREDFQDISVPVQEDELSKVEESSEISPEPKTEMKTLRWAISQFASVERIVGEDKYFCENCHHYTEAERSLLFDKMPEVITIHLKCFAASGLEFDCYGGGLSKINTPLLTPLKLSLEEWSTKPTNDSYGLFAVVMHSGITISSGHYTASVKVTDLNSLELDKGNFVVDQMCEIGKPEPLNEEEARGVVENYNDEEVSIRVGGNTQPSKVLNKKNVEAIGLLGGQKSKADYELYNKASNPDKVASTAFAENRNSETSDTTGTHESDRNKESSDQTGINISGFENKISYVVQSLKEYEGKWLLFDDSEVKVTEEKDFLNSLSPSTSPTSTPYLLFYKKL
# Sequence of Glucocorticoid receptor (Homo sapiens) (P04150 whole entry, looked up, the tested form may be a part): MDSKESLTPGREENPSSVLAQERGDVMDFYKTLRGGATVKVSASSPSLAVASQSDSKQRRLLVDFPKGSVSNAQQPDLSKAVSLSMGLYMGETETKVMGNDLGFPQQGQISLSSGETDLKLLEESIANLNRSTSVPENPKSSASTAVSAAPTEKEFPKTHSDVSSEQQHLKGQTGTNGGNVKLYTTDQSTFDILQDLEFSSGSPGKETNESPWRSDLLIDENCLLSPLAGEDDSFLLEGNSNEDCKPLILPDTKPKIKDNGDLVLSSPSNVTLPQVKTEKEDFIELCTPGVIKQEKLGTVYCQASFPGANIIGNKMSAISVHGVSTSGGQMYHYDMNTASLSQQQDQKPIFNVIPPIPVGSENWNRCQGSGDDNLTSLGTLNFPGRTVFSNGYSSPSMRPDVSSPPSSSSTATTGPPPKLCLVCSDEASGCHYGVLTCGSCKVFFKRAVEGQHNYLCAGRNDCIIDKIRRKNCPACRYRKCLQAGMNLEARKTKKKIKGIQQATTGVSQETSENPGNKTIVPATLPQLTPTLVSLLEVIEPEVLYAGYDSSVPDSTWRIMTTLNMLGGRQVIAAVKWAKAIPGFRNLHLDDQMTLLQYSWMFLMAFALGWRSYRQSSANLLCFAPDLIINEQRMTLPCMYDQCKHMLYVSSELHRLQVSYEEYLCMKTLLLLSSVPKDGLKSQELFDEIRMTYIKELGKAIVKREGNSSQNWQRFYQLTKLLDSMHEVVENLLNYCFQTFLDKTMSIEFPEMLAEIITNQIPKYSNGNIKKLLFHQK
# Sequence of Dual specificity protein kinase CLK4 (Homo sapiens) (Q9HAZ1 whole entry, looked up): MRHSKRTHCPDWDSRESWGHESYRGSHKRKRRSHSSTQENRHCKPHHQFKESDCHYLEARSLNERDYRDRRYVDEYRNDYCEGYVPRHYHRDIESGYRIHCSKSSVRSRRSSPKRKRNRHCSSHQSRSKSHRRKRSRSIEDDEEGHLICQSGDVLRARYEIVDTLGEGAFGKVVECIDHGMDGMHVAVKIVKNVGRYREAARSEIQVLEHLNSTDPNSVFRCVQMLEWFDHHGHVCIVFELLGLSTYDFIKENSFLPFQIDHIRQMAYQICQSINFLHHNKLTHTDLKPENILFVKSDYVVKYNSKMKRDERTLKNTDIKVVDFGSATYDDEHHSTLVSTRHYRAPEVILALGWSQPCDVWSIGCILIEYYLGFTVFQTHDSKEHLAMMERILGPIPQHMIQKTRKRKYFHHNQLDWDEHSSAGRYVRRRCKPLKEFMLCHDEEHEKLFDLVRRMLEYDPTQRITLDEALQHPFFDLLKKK
SMILES,Potency [1],Potency [2],"activity change, negative = inhibition ([3]; at 57.5 µM (top of the series))","max response [3, 18]","max response [3, 19]",Potency [4],"activity change, negative = inhibition [5]",Potency [6],"activity change, negative = inhibition [7]","activity, negative = inhibition [8]",Potency [9],Potency [10],Potency [11],activation [12],"activity change, negative = inhibition ([3]; at 25.7 µM (top of the series))",Potency [13],Potency [14],Potency [15],Potency [16],outcome [17]
C=C(C)[C@H]1CC=C(C)C(=O)C1,inactive,inactive,-4.73% (inactive),-28%,-15.9%,inactive,–,–,–,–,–,–,–,–,–,–,–,–,–,–
C[C@@H]1CCC[C@H](C)N1NC(=O)c1ccc(Cl)c(S(N)(=O)=O)c1,inactive,–,–,17.3%,17%,inactive,2.6% [at 17.2 µM] (inactive) and 10.6% [at 17.2 µM] (inactive),inactive,2.78% [at 17.2 µM] (inactive) and -21.9% [at 17.2 µM] (inactive),9.09% [at 17.2 µM] (inactive) and 21.6% [at 17.2 µM] (inactive),> 20.6 µM (inactive),> 20.6 µM (inactive),inactive,-10.1% (inactive) and -0.309% (inactive),1.49% (inactive),–,–,–,–,–
Cc1ccccc1-c1ccc2ncnc(N3CCN(C)CC3)c2c1,inactive,3.98 µM (active),-2.02% (inactive),10.5%,-2.94%,inactive,25.8% (inactive),3.16 µM (active),-10.1% (inactive),-2.42% (inactive),> 46 µM (inactive),> 46 µM (inactive),–,–,–,> 11.4 µM (inactive),inactive,inactive,–,–
COc1ccccc1CNc1ccnc(-c2ccccc2C(F)(F)F)n1,inactive,–,5.29% (inactive),-3.33%,2.88%,20 µM (active),-18.3% (inactive),10 µM (active),-19.1% (inactive),4.24% (inactive),> 46 µM (inactive),> 46 µM (inactive),inactive,-5.47% (inactive),–,> 11.4 µM (inactive),inactive,–,inactive,inactive
COc1ccccc1-c1nc(NCc2cnc(C)cn2)c2ccccc2n1,inactive,–,7.28% (inactive),6.96%,14.2%,–,4.95% (inactive),5.01 µM (active),2.11% (inactive),-5.06% (inactive),> 46 µM (inactive),> 46 µM (inactive),inactive,–,–,> 11.4 µM (inactive),inactive,–,inactive,inactive
CN(C)Cc1ccccc1-c1nc(N(C)Cc2ccco2)c2ccccc2n1,inactive,–,6.11% (inactive),17.4%,24.7%,inactive,9.21% (inactive),0.794 µM (active),-18.4% (inactive),3.87% (inactive),> 46 µM (inactive),> 46 µM (inactive),–,–,–,> 11.4 µM (inactive),inactive,–,inactive,inactive
CN(C)Cc1ccccc1-c1ccc2ncnc(NCc3ccccc3)c2c1,inactive,–,5.57% (inactive),19.6%,25.6%,inactive,-7.49% (inactive),15.8 µM (active),-27% (inactive),11.3% (inactive),> 46 µM (inactive),> 46 µM (inactive),–,–,–,> 11.4 µM (inactive),inactive,–,–,inactive
c1ccc2c(Nc3ccncc3)nc(-c3ccoc3)nc2c1,inactive,1.26 µM (active),14.9% (inactive),5.31%,22.2%,44.7 µM (active),-7.11% (inactive),0.158 µM (active),-19.5% (inactive),3.23% (inactive),> 46 µM (inactive),> 46 µM (inactive),–,–,–,7.37 µM (active),inactive,–,–,–
